PubChem BioAssay (NCI)
About 83,000 compounds went through this panel and 20% of them were active in at least one assay; those are over-represented in the sample as a whole.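 The endpoint reported here, percent growth, reads 100 for growth as untreated, 0 for no net growth and -100 for all cells dead.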 Activity calls are given as the source filed them.

These compounds were tested on UO-31 renal (assay: NCI-60 one-dose screen, 48 h (100 = growth as untreated, 0 = no growth, -100 = all killed)). Conditions: 10 µM unless noted.
Procedure: Growth inhibition of the UO-31 human tumor cell line is measured as a screen for anti-cancer activity. Cells are grown in 96 well plates and exposed to the test compound for 48 hours. Compounds are tested at a single concentration, which is 10^-5 M for most compounds. The reported endpoint is percent growth (GI% or GIPRCNT), where numbers from 0 - 100% represent growth inhibition, and numbers from -100% - 0 represent cell death. For example, a value of 40 represents 60% growth inhibition. A value of 0 means no net growth occurred over the course of the experiment. A value of -40 indicates 40% of cells at the beginning of the experiment died by the end of the experiment. A value of -100 means all cells are dead at the end of the experiment.
NCI-60 Human Tumor Cell Lines Screen was performed using the standard one-dose NCI protocol, which is described in more detail at https://dtp.cancer.gov/discovery_development/nci-60/default.htm.
Compounds with GIPRCNT values below 10 were considered active. Activity score was based on GIPRCNT using the following formula: […]
Score is 0 for GIPRCNT values of 100 or above, 50 for GIPRCNT values of 0, and 100 for GIPRCNT values of -100.

Structure (SMILES) | growth
NC(=O)c1c(NC(=O)c2ccccc2)sc2c1CCC(=O)C2 | 0.418% (active)
Cc1ccccc1Cn1cnc2ccc(-c3cc(NC(=O)c4ccc(NC5CCN(C)CC5)cc4)n[nH]3)cc21 | 89.2% (inactive)
C=C(C)[C@@H]1CC[C@]2(C(=O)O)CC[C@]3(C)[C@H](CC[C@@H]4[C@@]5(C)C[C@@H](Cc6cn(CCO[C@@H]7O[C@H](COC(C)=O)[C@H](OC(C)=O)[C@H](OC(C)=O)[C@H]7OC(C)=O)nn6)[C@H](O)C(C)(C)[C@@H]5CC[C@]43C)[C@@H]12 | 81.6% (inactive)
CN1C(=O)N(C)C2Nn3c(s/c(=C\c4ccc(C(F)(F)F)cc4)c3=O)=NC21 (stereo not given) | 82.3% (inactive)
COc1cc(-c2csc(NC(=O)c3cc(-n4cnc(C)c4)cc(C(F)(F)F)c3)n2)cc(OC)c1OC | 29.8% (inactive)
O=C1CC(N2C(=O)/C(=C/C(Cl)=C\c3ccc([N+](=O)[O-])cc3)SC2=S)C(=O)N1c1ccc(Cl)cc1 (stereo not given) | -42.8% (active)
Cc1ccc(CNc2ccc(Cl)cc2NCc2ccc(C)c(O)c2)cc1O | 11.9% (inactive)
O=C1c2cccnc2C(=O)c2c1c(C(=O)NCCn1ccnc1)c1ccccn21 | 61.3% (inactive)
O=C1COCCN1c1ccc(Nc2nc(Cl)nc(OCc3cn(Cc4ccccc4)nn3)n2)cc1 | 73.6% (inactive)
OB(O)c1cccc(-c2nc3ccc4[nH]ncc4c3c3c2CCCC3)c1 | 35.1% (inactive)
COC1C[C@H](O[C@@H]2C[C@H](O[C@@H]3C[C@H](O[C@@H]4C(=O)c5c(cc6cc(O[C@H]7C[C@@H](O[C@H]8C[C@@H](O)[C@H](O)C(C)O8)[C@H](O)C(C)O7)c(C)c(O)c6c5O)C[C@H]4C(OC)C(=O)[C@@H](O)[C@@H](C)O)OC(C)[C@H]3O)OC(C)[C@@H]2O)OC(C)[C@@H]1O (stereo not given in full) | 5.02% (active)
CSc1nnc(-c2cnn3c2NC(c2ccccc2)C3)n1-c1ccc(C(F)(F)F)cc1 (stereo not given) | 53.7% (inactive)
N#Cc1c(-c2ccc(Cl)cc2)nc(NN=Cc2cccc(O)c2)nc1N1CCOCC1 | 35.7% (inactive)
C=C(C)[C@@H]1CC[C@]2(C(=O)N3CCN(C)CC3)CC[C@]3(C)[C@H](CC[C@@H]4[C@@]5(C)CC(=C/c6ccncc6)/C(=N/O)C(C)(C)[C@@H]5CC[C@]43C)[C@@H]12 | 45.5% (inactive)
CC1(c2ccccc2O)NN=C(/N=C/c2cccc([N+](=O)[O-])c2)N1C(Cc1c[nH]c2ccccc12)C(=O)O (stereo not given) | 70.8% (inactive)
O=C1C(Cl)=C(Oc2ccccc2)C(=O)c2ccccc21 | 51.7% (inactive)
Nc1ncnc2c1N=C(c1ccc3c(c1)OCO3)CC(c1ccc([N+](=O)[O-])cc1)N2 (stereo not given) | 64.1% (inactive)
O=C(CSc1nc2ccc([N+](=O)[O-])cc2[nH]1)Nc1ccc(F)cc1 | 38.2% (inactive)
O=C(CCC(=O)N/N=C/c1ccccc1O)N/N=C/c1ccccc1O | 17.4% (inactive)
COc1ccc(/C=C2\COc3ccc(O)cc3C2=O)c(OC)c1OC | 71.5% (inactive)

Structure (SMILES) | growth
O=C(Cn1c(-c2ccc([N+](=O)[O-])cc2)nc2ccccc21)NNC(=O)c1cccnc1 | 65.6% (inactive)
O=C1/C(=C/c2ccc(-c3ccc(Br)cc3)o2)SC(=S)N1CCc1ccc(O)cc1 | 39.9% (inactive)
CCCNC(=O)Oc1ccc(/C(=C(/C)Cc2ccc(OC)cc2)c2ccc(OCCCN(C)C)cc2)cc1 | 60.6% (inactive)
O=C1N(Cc2ccccc2Cl)c2ccccc2C12NN=C(c1cccc(Cl)c1)S2 (stereo not given) | -58.3% (active)
O=C1/C(=C/c2ccc(F)cc2)COc2ccc(O)c(O)c21 | -96.9% (active)
CCNc1nc(-c2ccc(Cl)c(OC)c2)c(-c2ccnc(NCCCNS(=O)(=O)c3ccc(Cl)cc3)n2)s1 | 64.9% (inactive)
CCCCC(=O)c1ccco1 | 79.1% (inactive)
O=C(c1cc2ccccc2o1)c1nn(-c2ccccc2)/c(=N/N=Cc2cn(-c3ccccc3)nc2-c2cc3ccccc3oc2=O)s1 | 68.5% (inactive)
CCC(=C(c1ccc(OCCN2CCCC2)cc1)c1ccc(OCCN2CCCC2)cc1)c1ccc(Cl)cc1 | -73.4% (active)
CC(C)N1CCN(Cc2ccc3c(NNC(=O)c4ccccc4)nc4cc(F)ccc4n23)CC1 | 8.43% (active)
O=C1c2ccc3c4ccc5c6c(ccc(c7ccc(c2c37)C(=O)N1CCC[P+](c1ccccc1)(c1ccccc1)c1ccccc1)c64)C(=O)N(CCC[P+](c1ccccc1)(c1ccccc1)c1ccccc1)C5=O | 80.7% (inactive)
O=S(=O)(NCCNc1nccc(-c2c(-c3cccc(F)c3)nc3occn23)n1)c1ccc(Br)cc1 | 64% (inactive)
C=C1C(=O)O[C@H]2[C@H]1CC/C(COC(=O)NCc1cc[nH]c1)=C\CC[C@@]1(C)O[C@@H]21 | 58.3% (inactive)
O=C1/C(=C\c2cn(-c3ccccc3)nc2-c2ccc(-c3cccs3)cc2)CCc2ccccc21 | 54.2% (inactive)
Cc1ccccc1NC(=O)c1sc2nc(C)c(C(=O)/C=C/c3ccccc3)cc2c1N | 19.7% (inactive)
CCN1C(=O)N(CC)C2C1NN=c1s/c(=C\c3cccc([N+](=O)[O-])c3)c(=O)n12 (stereo not given) | 41.1% (inactive)
COc1ccc2cc(-c3ccc(NC(C)=O)c(=O)o3)ccc2c1 | 77.6% (inactive)
O=C(OCc1ccc2cccc(O)c2n1)N1CCN(C(=O)c2cc3cc(F)ccc3[nH]2)CC1 | -100% (active)
COc1cc(CNS(=O)(=O)c2ccc(C)cc2)ccc1OCc1cn(-c2ccc(F)cc2)nn1 | 63.9% (inactive)
COc1cccc(/C=C/C(=O)c2cc3c(N)c(C(=O)Nc4ccccc4)sc3nc2C)c1 | 11.8% (inactive)
